Screens from PubChem BioAssay.
Hits are enriched below; roughly 2.4% of the tested compounds scored in any of these assays.
SENP8 block-1: human SENP8 protease inhibitors, primary screen, biochemical, fluorescence, Nedd8 protein substrate, uHTS | Sentrin-specific protease 8 (Homo sapiens), Q96LD8 | recombinant SENP8 | inhibition, % at 20 µM | 0.64% of 360,000 active | AID 602440, 2012; in the data active means inhibition mostly above about 40%, no sharp cut-off; inactive means mostly below about 27%
Target sequence (Q96LD8 whole entry, looked up): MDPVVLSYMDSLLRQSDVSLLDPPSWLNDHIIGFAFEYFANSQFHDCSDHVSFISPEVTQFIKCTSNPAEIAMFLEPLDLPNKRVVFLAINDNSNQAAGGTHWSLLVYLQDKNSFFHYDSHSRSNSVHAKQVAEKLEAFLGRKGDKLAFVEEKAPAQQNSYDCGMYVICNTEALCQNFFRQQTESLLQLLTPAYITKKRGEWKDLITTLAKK
SENP6 block: SENP6 protease inhibitors, primary screen, biochemical, luminescence, uHTS | 1.8% of 330,000 active | AID 2599, 2010 | inhibition, % at 10 µM | Recombinant SENP6 catalytic domain, aminoluciferin luminescence;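 active means inhibition above about 50% at the single tested dose, limit read from the data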;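 further: plate controls were DMSO wells with enzyme for no effect and DMSO wells lacking enzyme for full effect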
SENP7 inh: SENP7 protease inhibitors, primary screen, biochemical, luminescence, uHTS; inhibition, % at 5 µM; 1.5% of 330,000 active; recombinant SENP7, Z-RLRGG-aminoluciferin luminescence, 40 min; Sentrin-specific protease 7 (Homo sapiens), Q9BQF6; AID 434973, 2010;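 active means inhibition above about 50% at the single test dose, limit read from the data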;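 further: plate controls were DMSO with enzyme for no effect and no enzyme buffer wells for full effect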
Target sequence (Q9BQF6 706-1050 limits assumed): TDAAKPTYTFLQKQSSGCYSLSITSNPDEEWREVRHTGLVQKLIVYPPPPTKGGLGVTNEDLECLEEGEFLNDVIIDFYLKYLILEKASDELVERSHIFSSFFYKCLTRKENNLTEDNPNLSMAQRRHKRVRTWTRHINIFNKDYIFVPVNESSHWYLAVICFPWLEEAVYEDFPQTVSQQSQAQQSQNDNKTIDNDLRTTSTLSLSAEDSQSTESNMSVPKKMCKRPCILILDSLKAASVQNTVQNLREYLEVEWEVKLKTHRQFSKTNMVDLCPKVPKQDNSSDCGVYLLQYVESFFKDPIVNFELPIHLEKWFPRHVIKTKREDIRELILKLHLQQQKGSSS
SENP8 block-2: SENP8 protease inhibitors, primary screen, biochemical, luminescence; purified SENP8, Z-RLRGG-aminoluciferin cleavage; 1.2% of 330,000 active; inhibition, % at 10 µM; Sentrin-specific protease 8 (Homo sapiens), Q96LD8; in the data active means inhibition above about 50%
Platelet DG rel: inhibitors of platelet dense granule secretion, primary screen, cell-based, MLPCN, human platelets | human platelet-rich plasma, SFLLRN dense granule ATP release, luminescence | AID 1663, 2009 | inhibition, %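 (compounds screened at 7.5 µM in platelet-rich plasma)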 | 0.22% of 300,000 active;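 active means mean replicate score, as percent of positive control, at or above 50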
SENP8 confirm: SENP8 protease inhibitors, retest, confirmation, biochemical, luminescence, single concentration. 40% of 6,200 active. inhibition, % at 12.5 µM. shares compounds with SENP7 inh. Recombinant SENP8, Z-RLRGG-aminoluciferin luminescence, 60 min;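 active means mean inhibition across replicates above about 50%, limit read from the data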
SENP6 confirm: SENP6 protease inhibitors, confirmation, biochemical, luminescence, single concentration; shares compounds with SENP7 inh; recombinant SENP6, Z-RLRGG-aminoluciferin luminescence; inhibition, % at 12.5 µM; 58% of 6,200 active
SENP7 conf: SENP7 protease inhibitors, retest, confirmation, biochemical, luminescence, single concentration; shares compounds with SENP7 inh; recombinant SENP7, Z-RLRGG-aminoluciferin luminescence, 40 min; inhibition, % at 12.5 µM; 69% of 6,200 active
Casp3 select: caspase-3 protease inhibitors, confirmation, selectivity assay for SENP inhibitor project, biochemical, single concentration; purified caspase-3, Z-DEVD-aminoluciferin luminescence, 60 min; shares compounds with SENP7 inh; 60% of 6,200 active; inhibition, % at 12.5 µM;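 active means mean inhibition above about 50%, limit read from the data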;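 further: plate controls were enzyme with DMSO for no effect and wells without caspase-3 for full effect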
Luc interf: interferes with luciferase luminescence in SENP counter-screen; shares compounds with SENP7 inh; Pre-incubated SENP8/Z-RLRGG-aminoluciferin, luciferase luminescence interference; inhibition, % at 12.5 µM; 39% of 6,200 active; AID 488919;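 active means mean inhibition above about 50% when retested at one dose, limit read from the data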;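 further: plate controls were DMSO wells with completed reaction for no effect and substrate without enzyme for full effect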
* marks the source's active call; other numbers are inactive results; / = not tested or not shown.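 How the source made its calls, unless noted: active means mean inhibition above about 50% in the one-dose retest (limit read from the data); inactive means the rest.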

SMILES	SENP8 block-1	SENP6 block	SENP7 inh	SENP8 block-2	Platelet DG rel	SENP8 confirm	SENP6 confirm	SENP7 conf	Casp3 select	Luc interf
COC(=O)c1cccc(-c2ccc(C(c3c(C)[nH][nH]c3=O)c3c(C)[nH][nH]c3=O)o2)c1	17	43	9	13	-6	/	/	/	/	/
CSC(=S)N/N=C(\C)c1ccc(Br)cc1	8	0	-13	-13	-3	/	/	/	/	/
C[C@@H](CO)NC(=O)c1ccc2c3n(nc2c1)-c1ccccc1CO3	-221	57*	37	49	42	65*	66*	92*	91*	70*
Cc1ccccc1S(=O)Cc1ccc(C(=O)N2CCN(C(=O)c3ccco3)CC2)o1 (centres undefined)	1	1	5	9	7	/	/	/	/	/
Cc1ccc(C(=O)O/N=C(\N)c2cccc([N+](=O)[O-])c2)cc1	14	44	49	12	8	/	/	/	/	/
CC1=NN(C(N)=S)C(=O)C1N=Nc1cccc2ccccc12 (centres undefined)	/	/	/	/	10	/	/	/	/	/
N#C/C(=C(/O)c1cc2ccccc2o1)c1nc2ccccc2s1	-18	-7	70*	95*	1	-2	32	28	18	61*
O=C(Nc1ccc2c(c1)OCCO2)c1ccc(Cl)c([N+](=O)[O-])c1	18	20	11	-10	4	/	/	/	/	/
C=CCN1C=C2C(=O)C(C)(OC(=O)c3cnc4ccccc4n3)C(=O)C=C2C=C1/C=C/COC (centres undefined)	-19	10	2	7	-1	/	/	/	/	/
CC(C)=CC(=O)Nc1ccc2c(c1)OCO2	8	63*	1	50*	24	59*	59*	84*	86*	63*
COc1ccc(-c2cc3nc(C)n(N)c(=O)c3s2)cc1	-432	99*	100*	97*	87*	99*	100*	103*	98*	99*
Cc1ccc(NC(=O)c2ccccc2F)nc1	-318	74*	51*	44	2	33	58*	85*	86*	49
COc1cccc(/C=C/C(=O)OCC(=O)NCC2CCCCC2)c1OC	-294	-13	4	-12	/	/	/	/	/	/
COc1ccc(C(=O)COC(=O)c2cccs2)cc1	10	94*	100*	92*	/	94*	95*	102*	96*	93*
CC(C)Oc1ccc2c(=O)c(-c3ccccc3)coc2c1	1	68*	71*	61*	11	7	25	52*	36	13
CCOc1ccc(C(=O)Nc2cccc(NC(=O)c3cccs3)c2)cc1[N+](=O)[O-]	11	/	/	/	-1	/	/	/	/	/
Cc1cc(C(=O)Nc2ccc3c(c2)OCCO3)ccc1[N+](=O)[O-]	20	84*	92*	77*	10	10	57*	94*	81*	12
O=C(O)c1ccc(COc2cccc(CO)c2)cc1	16	74*	86*	64*	75*	1	70*	93*	93*	74*
O=C(c1ccc(C(=O)N2CCCc3ccccc32)s1)N1CCCc2ccccc21	5	-1	3	-2	3	/	/	/	/	/
O=C(NC(=S)Nc1nc2ccccc2s1)c1cccs1	2	76*	20	43	0	13	8	26	13	12
COc1ccc(NC2=C(c3ccc(OC)cc3)C(=O)c3ccccc32)cc1	19	-16	3	-7	-7	/	/	/	/	/
Cc1nc2ccc(-c3nc4ccccc4o3)cc2[nH]1	-361	8	62*	28	11	63*	59*	84*	60*	64*
COC(=O)c1ccc(NC(=O)Nc2ccc(F)c(Cl)c2)cc1	4	-50	58*	-1	11	14	18	84*	22	26
Cc1nc(NC(=O)/C=C/c2ccc(Cl)cc2Cl)sc1C(=O)N(C)C	-4	-18	2	-2	20	/	/	/	/	/
Cc1ccc(S(=O)(=O)N2CCC(C(=O)N3CCCC3C(=O)N[C@@H](CC(C)C)C(=O)NCC(N)=O)CC2)cc1 (some centres undefined)	1	1	5	-5	0	/	/	/	/	/
SMILES	SENP8 block-1	SENP6 block	SENP7 inh	SENP8 block-2	Platelet DG rel	SENP8 confirm	SENP6 confirm	SENP7 conf	Casp3 select	Luc interf
O=C(Oc1ccc2c(c1)OCO2)c1cc2c(s1)CCC2	1	81*	68*	60*	5	76*	74*	89*	56*	65*
Nc1c(C(=O)c2ccc(Cl)cc2)sc2nsc(SCCN3CCOCC3)c12	38	-11	-2	0	-4	/	/	/	/	/
Fc1ccc2nc(Nc3nc4cc5c(cc4s3)OCCO5)sc2c1	-431	71*	35	52*	35	-6	17	19	7	-2
C#CCN(C[C@@H]1[C@@H](OC(=O)NCc2ccccc2F)[C@@H](OC(=O)NCc2ccccc2F)Cn2c(=O)ccc(=O)n21)S(=O)(=O)c1ccc(C)cc1	-8	/	/	/	/	/	/	/	/	/
Cn1c(COc2ccc(F)cc2)nc2ccccc21	4	62*	61*	47	5	60*	58*	83*	76*	64*
O=C(NNC(=O)c1cc2ccccc2o1)c1ccc(Cl)cc1	12	-3	-5	0	4	/	/	/	/	/
Cc1nc2ccc(NC(=O)c3ccc(Cl)nc3)cc2s1	3	92*	1	-5	3	2	-5	-9	8	-5
O=C(Nc1cccnc1)c1ccccc1Oc1ccccc1	27	-11	0	3	-2	/	/	/	/	/
CN(C)S(=O)(=O)c1ccc(/C(O)=C2/C(=O)C(=O)N(CCCN3CCOCC3)C2c2ccncc2)cc1 (centres undefined)	18	-20	6	4	-3	/	/	/	/	/
Nc1nc(Nc2cccc(F)c2)nc2ccccc12	-319	96*	90*	88*	33	96*	96*	102*	91*	96*
O=C(Nc1ccc2c(c1)oc1ccccc12)c1ccc(Br)o1	-25	48	77*	21	30	6	16	28	11	5
Cc1ccc(S(=O)(=O)/N=C(/c2ccc(F)cc2)N2CCCC2)cc1	1	-6	-9	-1	2	/	/	/	/	/
CC(=O)Nc1ccc(/C=C2/Sc3ccccc3C2=O)cc1	-100	66*	94*	62*	8	21	21	34	34	14
